# Among all 360,000 compounds or so, about 3,100 (0.86%) were called active.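 The calls were made as follows: active = at least 50% inhibition at 5 µM, scaled per plate between neutral and stimulator controls; inactive = the rest.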 This excerpt belongs to a sample that is enriched for actives.
# Assay: NF-kB reporter blockers in CF airway cells – cell-based, GFP fluorescence, uHTS, primary screen (AID 588850);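 also: PAF is a Pseudomonas aeruginosa culture filtrate used as stimulus; plate controls were PAF-stimulated DMSO wells for no effect and unstimulated DMSO wells for full effect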
# Conditions: KKLEB NF-kB-GFP reporter, PAF-induced, GFP fluorescence overnight; at 5 µM; stronger effect = higher value
row,Structure (SMILES),inhibition
1,CC(CC(C#N)(c1ccccc1)c1ccccc1)N1CCCCC1 (stereo unspecified),7.8% (inactive)
2,O=C1NC(=O)C(Cc2ccccc2)C(=O)N1,-11% (inactive)
3,O=C1NC(=O)N(CCc2ccc(F)cc2)C(=O)/C1=C/C=C/c1ccccc1,101% (active)
4,COC(=O)C1=C(c2cccc(OCc3ccccc3)c2)C[C@@H]2CC[C@H]1N2C(=O)NCc1ccc(Br)cc1,6.2% (inactive)
5,CN(C)CCCN=Cc1c(O)n(Cc2ccco2)c(=O)[nH]c1=O,13.6% (inactive)
6,CN(C)S(=O)(=O)c1cc(C(=O)N2CCC(C(=O)O)(c3ccccc3)CC2)ccc1Cl,7.2% (inactive)
7,CN(C)C(=O)Oc1ccc(NC(=O)N2CCOCC2)cc1,-9.2% (inactive)
8,CCOC(=O)CC1=C(C(=O)OCC)C2(C(=O)N1)C(C(=O)OC)=C(N)Oc1ccccc12 (stereo unspecified),-14% (inactive)
9,COC1C(O)C(C)OC(OC2CCC3(C=O)C(CCC4C3CCC3(C)C(C5=CC(=O)OC5)CCC43O)C2)C1O (stereo unspecified),91.1% (active)
10,O=c1c2ccccc2[nH]c(=S)n1-c1cccc(Cl)c1,-27.2% (inactive)
11,O=c1[nH]c2ccccc2n1C1CCN(C(c2ccccc2)c2nnnn2Cc2ccccc2)CC1 (stereo unspecified),85.1% (active)
12,CC1=C(C(=O)Nc2ccccc2)SCCO1,-0.6% (inactive)
13,CCC1(C)CC(CCNCc2ccc(N(C)C)cc2)(c2ccc(F)cc2)CCO1 (stereo unspecified),22.8% (inactive)
14,O=C1NCN(c2ccccc2)C12CCN(C(c1cccs1)c1nnnn1C1CCCCC1)CC2 (stereo unspecified),-6.5% (inactive)
15,O=C(CCC(=O)N1C[C@H]2C[C@@H](C1)c1cccc(=O)n1C2)NCc1ccccc1C(F)(F)F,-6.7% (inactive)
16,CC(=CCOc1ccc2ccc(=O)oc2c1)C1=CC(=O)C(C)(C)O1,75.5% (active)
17,CC12CCC(O)CC1CCC1C2CCC2(C)C(C(=O)CC(O)C(F)(F)F)CCC12 (stereo unspecified),9.6% (inactive)
18,CSCCC(c1nnnn1C(C)(C)C)N1CCC(n2c(=O)[nH]c3ccccc32)CC1 (stereo unspecified),-10.2% (inactive)
19,CCCCCCCCCCCCn1ccc(=N)cc1,61.8% (active)
20,Cc1ccc(-c2nn(CCC#N)cc2C(=O)O)cc1C,13.3% (inactive)
21,CC(=O)OC1C2(CC3N4C(=O)C5(CO)SSC4(CC31O)C(=O)N5C)OC(C)C(C)(C)C2=O (stereo unspecified),88.5% (active)
22,CN1CCc2cc3c(cc2[C@H]1[C@@H]1OC(=O)c2c1ccc1c2OCO1)OCO3,15.1% (inactive)
23,CC1(C)C(c2ccccc2)=NC(c2cccnc2)=[N+]1[O-],7.5% (inactive)
24,O=C(CCN1CCCCC1)NCC(=O)Nc1ccc(Br)cc1C(=O)c1ccccc1,-1.9% (inactive)
25,CC1=C2C(=O)C3C(CC=C4CC(OC5OC(O)C(O)C(O)C5CO)CCC43C)C2CCC12OC1CC(C)CNC1C2C (stereo unspecified),7.6% (inactive)
26,c1cncc(CNC2=NCCC2)c1,13.7% (inactive)

# Reference: PubChem BioAssay AID588850 (Sanford-Burnham Center for Chemical Genomics, 2011)
